# Only some compounds are listed: those with a hit (about 4.3% of all), similar ones and a draw of the others.
# BoNT A protease – BoNT/A light chain protease inhibitors, primary screen, biochemical, flow cytometry, MLPCN library; 360,000 compounds, 0.17% hits; multiplex microsphere protease substrate cleavage; inhibition, % at 10 µM; Botulinum neurotoxin type A light chain protease (Clostridium botulinum A str. ATCC 3502); AID 588499, 2011; further: plate controls were buffer without enzyme for full effect and enzyme alone for no effect
# BoNT F protease – BoNT/F light chain protease inhibitors, primary screen, biochemical, flow cytometry, MLPCN library | Botulinum neurotoxin type F light chain protease (Clostridium botulinum) | Multiplex microsphere protease cleavage assay | inhibition, % at 10 µM | 360,000 compounds, 0.22% hits | AID 588497, 2011; in the data active means inhibition above about 35%, passing the limit was not always enough; inconclusive means no clear call, values can overlap the other calls; further: plate controls were buffer without enzyme for full effect and enzyme alone for no effect
# Anthrax LF prot – Bacillus anthracis LF protease inhibitors, primary screen, biochemical, multiplex microsphere, MLPCN library; multiplex microsphere protease cleavage assay; inhibition, % at 10 µM; Lethal factor (Bacillus anthracis), P15917; 360,000 compounds, 0.12% hits; AID 588501, 2011; further: plate controls were buffer without enzyme for full effect and enzyme alone for no effect
# Target sequence (P15917 whole entry, looked up): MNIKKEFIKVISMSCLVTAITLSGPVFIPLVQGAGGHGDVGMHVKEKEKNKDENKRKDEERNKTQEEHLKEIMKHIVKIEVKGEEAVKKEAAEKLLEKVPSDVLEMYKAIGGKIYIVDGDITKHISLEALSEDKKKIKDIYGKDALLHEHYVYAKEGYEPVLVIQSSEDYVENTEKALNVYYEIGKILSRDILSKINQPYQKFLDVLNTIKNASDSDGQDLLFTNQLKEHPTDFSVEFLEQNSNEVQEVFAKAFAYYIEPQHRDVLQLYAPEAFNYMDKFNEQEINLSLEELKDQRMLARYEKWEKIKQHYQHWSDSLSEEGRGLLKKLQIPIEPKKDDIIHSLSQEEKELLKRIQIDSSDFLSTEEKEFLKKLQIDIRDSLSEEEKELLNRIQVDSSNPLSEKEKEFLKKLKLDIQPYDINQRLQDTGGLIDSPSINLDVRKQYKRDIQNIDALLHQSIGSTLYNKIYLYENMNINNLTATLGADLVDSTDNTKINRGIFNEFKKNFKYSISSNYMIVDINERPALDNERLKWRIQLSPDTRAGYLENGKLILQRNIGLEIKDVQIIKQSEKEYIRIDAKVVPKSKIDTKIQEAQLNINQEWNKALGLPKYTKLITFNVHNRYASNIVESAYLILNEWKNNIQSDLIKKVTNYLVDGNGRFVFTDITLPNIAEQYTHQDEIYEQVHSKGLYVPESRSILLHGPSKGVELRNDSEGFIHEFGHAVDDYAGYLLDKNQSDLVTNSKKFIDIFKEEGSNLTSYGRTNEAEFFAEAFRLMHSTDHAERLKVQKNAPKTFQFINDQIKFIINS
# Bead autofluor – counter-screen for toxin protease inhibitors: compound fluorescence; compound autofluorescence counterscreen, microsphere flow cytometry; stronger effect = higher value; fluorescence intensity (no concentration beside the values); 360,000 compounds, 3.1% hits; in the data active means fluorescence intensity above about 16000; inconclusive means no clear call, values can overlap the other calls
# PfHsp40 rescue – rescue of yeast from PfHsp40 toxicity, primary screen, S. cerevisiae, ATP luminescence; S. cerevisiae expressing PfHsp40, growth rescue; 340,000 compounds, 0.68% hits; growth rescue, % at 12.5 µM; AID 504582, 2011; in the data active means growth rescue above about 28%, passing the limit was not always enough; inconclusive means no clear call, values can overlap the other calls;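 further: yeast W303a lacking pdr1 and pdr3 grown in galactose medium; growth measured after three days at 30 °C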
# MazEF act – activators of E. coli MazEF toxin-antitoxin RNase, primary screen, biochemical, fluorescence, uHTS | activation, % at 20 µM | FAM/BHQ RNA-DNA oligo cleavage fluorescence, 5 h | 350,000 compounds, 0.32% hits; in the data active means activation above about 50%
# The depositor's hits bear a star; ? = inconclusive; . = not tested or not shown; ! = a repeat was not active. Unless noted, no stated cut-off is given here; in the data, active means inhibition above about 30%; inconclusive means no clear call, values can overlap the other calls; inactive means below that.
SMILES,BoNT A protease,BoNT F protease,Anthrax LF prot,Bead autofluor,PfHsp40 rescue,MazEF act
O=C(CCS(=O)(=O)Cc1ccccc1F)N1CCc2ccccc2C1,.,.,.,.,0.0,4.8
C=CCNC(=O)c1n[nH]c2c1CC(C(C)(C)CC)CC2 (stereo unspecified),-0.2,-7.7,-0.8,3936,96.2*,1.6
CCN1CCN(C(=S)NCCOC)CC1,0.5,5.4,0.0,2475,-0.2,-0.6
CSc1nsc(SC)c1NC(=O)OCC1CCCO1 (stereo unspecified),3.7,5.8,-1.5,21471*,0.1,-2.9
COc1ccccc1C1SCCN1S(C)(=O)=O (stereo unspecified),0.3,7.6,-5.3,2481,-0.2,1.9
CN1CCN(S(=O)(=O)c2cccc(S(=O)(=O)c3cccc(S(=O)(=O)N4CCN(C)CC4)c3)c2)CC1,-1.1,-0.3,0.5,21260*,-0.7,6.2
Cc1c(C2(O)CCCCC2)[nH]c2ccc(C(F)(F)F)cc12,-0.1,-8.4,3.9,3738,287.2*,3.6
Cc1cc(=O)[nH]c(SC/C=C/c2ccccc2)n1,-6.7,-8.3,-5.3,17675*,1.9,-4.8
Cn1c(SCc2ccc(C#N)cc2)nnc1-c1cccc(Cl)c1,-1.2,-1.5,-2.9,16948*,0.3,2.4
CC1CN(S(=O)(=O)c2ccc(Cl)c(C(F)(F)F)c2)CC(C)O1 (stereo unspecified),?,-2.9,2.0,16300*,-0.8,-1.3
O=C(CN1C(=O)C2CC=CCC2C1=O)Nc1nnc(C2CC2)s1 (stereo unspecified),-0.2,5.0,1.9,3842,-0.3,-4.7
Cc1ccc(NC(=S)NNC(=O)CCn2cc(C)cn2)cc1,1.1,1.9,-0.5,20267*,-0.2,1.8
Cc1ccc(C)n1-c1nccc(-c2cccs2)n1,3.6,4.2,-2.7,21459*,-1.0,-1.8
Cc1nn(C)c(Oc2ccccc2)c1CCNC(=O)CCl,-0.2,0.1,-2.0,4034,0.4,10.7
Cc1[nH]c2ccccc2c1/C=C(\C#N)C(=O)NCc1ccccc1,52.8*,-25.0,7.4,11132,0.4,105.7*
O=C(Nc1cccc(C(F)(F)F)c1)c1cccnc1NCCc1ccccc1,0.0,-7.2,-1.6,2665,389.2*,-3.1
O=C(c1ccc2c(c1)[nH]c(=S)n1c3ccccc3nc21)N1CCN(c2ncccn2)CC1,0.5,-13.2,-2.1,4444,-0.3,90.9*
Cc1cccc(OCC(=O)NNc2c3ccccc3nc3ccccc23)c1,1.9,0.5,-3.1,21560*,0.1,-2.7
S=C(NCCCc1ccccc1)Nc1ccccc1Cl,-0.2,-7.3,-1.7,2726,222.7*,-0.2
CCOc1cccc(=O)c2c(C)n(Cc3ccccc3)c(C)c12,0.9,-0.1,-2.1,2265,-0.3,-1.0
O=C(O)C1CCCCC1C(=O)Nc1ccccc1Nc1ccccc1 (stereo unspecified),2.8,-17.3,2.7,2585,0.5,8.1
O=C(COC(=O)/C=C/c1ccc(C(F)(F)F)cc1)NCC1CCCCC1,0.9,1.9,0.3,4981,0.7,-0.9
Cc1ccc(NC(=O)N2CCCC2C(=O)NCc2ccc(Cl)cc2)cc1 (stereo unspecified),-6.8,-5.2,-8.8,4196,1.1,-13.6
CCN1CCN(CC(=O)c2c[nH]c3ccc(C)cc23)CC1,-0.7,-10.3,-2.1,9143,-0.3,-7.8
O=C(c1ccccc1)c1cn(CC(=O)N2CCCC2)c2ccccc12,0.9,4.4,8.7,6323,-1.3,7.0
SMILES,BoNT A protease,BoNT F protease,Anthrax LF prot,Bead autofluor,PfHsp40 rescue,MazEF act
CCOc1cc(NC(=S)NCC2CCCO2)c(OCC)cc1NC(=O)c1ccc(C)cc1 (stereo unspecified),-0.1,-4.0,-0.2,2404,-2.3,-4.4
Cc1ccc(-n2ncc3c(=O)n(CC#N)cnc32)cc1,-0.3,-1.9,-0.7,20625*,-0.1,-2.3
CCCC(=O)C1=C(O)C(C(=O)OC)C(C)(C)CC1=Nc1ccc(C)cc1 (stereo unspecified),0.2,-9.8,-2.7,3386,1.0,-0.4
CCOc1ccc2nc(NC(=S)N(C)C)sc2c1,-1.5,-4.4,-11.0,10317,122.3*,1.7
COc1ccc(C(=O)NCCS(=O)(=O)NC(C)c2ccccc2)cc1 (stereo unspecified),-1.3,-4.7,-1.1,5911,-0.7,-3.8
O=C(Nc1cnccn1)c1ccncc1,-2.9,-4.4,-7.2,24053*,0.5,1.7
COc1ccc2cc(C[C@@H]3CC[C@@H](CNC(N)=O)O3)ccc2c1,0.0,-0.6,-6.1,4001,38.3*,6.1
N=c1c[n+](C2CCCCC2)[n-]o1,-0.6,-6.5,1.4,3232,0.5,7.6
O=C(Nc1ccc(Br)cc1)C1OCCc2ccccc21 (stereo unspecified),-0.6,-2.4,-1.4,4890,4.5,3.3
COc1ccc(-c2cncnc2-c2ccc(OC)cc2O)cc1,0.7,-28.8,-6.2,3591,-1.5,-0.4
N#Cc1ccccc1OCCCN1CCC(Cc2ccccc2)CC1,0.9,10.2,0.2,4203,-0.7,6.0
Cc1c(Cl)cnc(NC(=O)CSc2n[nH]c(N)n2)c1Cl,-0.8,-4.0,-9.3,3777,-0.2,-3.8
COC(=O)c1ccc(CS(=O)(=O)c2ccccc2C)o1,?,1.0,-2.3,23513*,?,2.0
CC(C)(C)CC(=O)Nc1ccc(-c2cn3cccnc3n2)cc1,-2.9,4.1,-6.1,3774,-0.4,-12.1
CCc1cc[n+](/C(C(=S)Nc2cccc(C)c2)=C(/[O-])c2ccc(C)c([N+](=O)[O-])c2)cc1,31.6*,-22.4,9.1,3019,-0.2,5.0
O=C(NCc1ccccn1)C(=O)NCC1OCCN1S(=O)(=O)c1ccc([N+](=O)[O-])cc1 (stereo unspecified),-2.6,2.4,-0.3,4531,106.8*,-0.3
CCN1C(=O)[C@H]2[C@H]3CN=C(SCc4ccc(OC)cc4)N3[C@@](CC)(C(=O)OC)[C@H]2C1=O,0.1,0.1,3.6,3989,-0.3,2.9
Cc1ccc2[nH]c(=O)c(CN(CCCO)S(=O)(=O)c3c(C)ccc4nsnc34)cc2c1,-0.8,-9.2,-1.6,10512,-0.8,4.4
NS(=O)(=O)c1ccc(CNC(=O)c2ccccc2SCC(=O)N2CCCC2)cc1,0.5,-4.2,?,?,-0.2,-5.2

# Screening data as filed in PubChem BioAssay.
